For six molecules, Percent Effect results are on record in ChEMBL document CHEMBL3988442, “University of Dundee, Small-Polar-MMV Screening Library” (2021).

Common to all, as to parameters: scale not given: direction of the effect not stated beside the values
For test [1], the target named is Protein translocase subunit SecA (Escherichia coli (strain K12)) (UniProt P10408). The experiment in a line: Assay to Identify E. coli SecA ATPase Inhibitors. Type of test: functional. The conditions noted are these: 30 µM.
Sequence of Protein translocase subunit SecA (Escherichia coli (strain K12)) (P10408 whole entry): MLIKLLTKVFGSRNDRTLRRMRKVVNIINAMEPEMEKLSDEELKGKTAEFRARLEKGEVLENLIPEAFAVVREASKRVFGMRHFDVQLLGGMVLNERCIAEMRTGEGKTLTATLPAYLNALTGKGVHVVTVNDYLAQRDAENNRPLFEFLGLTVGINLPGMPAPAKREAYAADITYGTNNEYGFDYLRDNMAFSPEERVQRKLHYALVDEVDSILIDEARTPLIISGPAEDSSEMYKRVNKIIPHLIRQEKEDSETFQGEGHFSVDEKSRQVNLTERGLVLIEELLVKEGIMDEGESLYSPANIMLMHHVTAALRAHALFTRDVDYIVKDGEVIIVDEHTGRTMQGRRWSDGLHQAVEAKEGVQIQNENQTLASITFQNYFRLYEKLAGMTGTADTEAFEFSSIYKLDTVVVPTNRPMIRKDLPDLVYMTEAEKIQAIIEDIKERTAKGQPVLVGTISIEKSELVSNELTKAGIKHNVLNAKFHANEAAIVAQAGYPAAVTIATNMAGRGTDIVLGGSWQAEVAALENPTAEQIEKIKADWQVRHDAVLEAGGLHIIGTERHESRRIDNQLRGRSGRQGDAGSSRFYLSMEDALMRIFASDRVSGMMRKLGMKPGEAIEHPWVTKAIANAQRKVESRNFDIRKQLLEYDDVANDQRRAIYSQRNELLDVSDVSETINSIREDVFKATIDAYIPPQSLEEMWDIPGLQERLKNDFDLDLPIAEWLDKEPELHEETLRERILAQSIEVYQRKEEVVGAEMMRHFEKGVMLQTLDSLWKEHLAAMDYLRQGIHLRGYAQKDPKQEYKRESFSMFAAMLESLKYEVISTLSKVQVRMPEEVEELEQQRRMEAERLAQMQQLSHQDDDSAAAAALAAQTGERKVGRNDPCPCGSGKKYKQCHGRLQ
Test [2] has as its target T1, Ubiquitin-activating enzyme e1, putative (Leishmania donovani (strain BPK282A1)) (UniProt E9BSI1).
T1 sequence (whole entry): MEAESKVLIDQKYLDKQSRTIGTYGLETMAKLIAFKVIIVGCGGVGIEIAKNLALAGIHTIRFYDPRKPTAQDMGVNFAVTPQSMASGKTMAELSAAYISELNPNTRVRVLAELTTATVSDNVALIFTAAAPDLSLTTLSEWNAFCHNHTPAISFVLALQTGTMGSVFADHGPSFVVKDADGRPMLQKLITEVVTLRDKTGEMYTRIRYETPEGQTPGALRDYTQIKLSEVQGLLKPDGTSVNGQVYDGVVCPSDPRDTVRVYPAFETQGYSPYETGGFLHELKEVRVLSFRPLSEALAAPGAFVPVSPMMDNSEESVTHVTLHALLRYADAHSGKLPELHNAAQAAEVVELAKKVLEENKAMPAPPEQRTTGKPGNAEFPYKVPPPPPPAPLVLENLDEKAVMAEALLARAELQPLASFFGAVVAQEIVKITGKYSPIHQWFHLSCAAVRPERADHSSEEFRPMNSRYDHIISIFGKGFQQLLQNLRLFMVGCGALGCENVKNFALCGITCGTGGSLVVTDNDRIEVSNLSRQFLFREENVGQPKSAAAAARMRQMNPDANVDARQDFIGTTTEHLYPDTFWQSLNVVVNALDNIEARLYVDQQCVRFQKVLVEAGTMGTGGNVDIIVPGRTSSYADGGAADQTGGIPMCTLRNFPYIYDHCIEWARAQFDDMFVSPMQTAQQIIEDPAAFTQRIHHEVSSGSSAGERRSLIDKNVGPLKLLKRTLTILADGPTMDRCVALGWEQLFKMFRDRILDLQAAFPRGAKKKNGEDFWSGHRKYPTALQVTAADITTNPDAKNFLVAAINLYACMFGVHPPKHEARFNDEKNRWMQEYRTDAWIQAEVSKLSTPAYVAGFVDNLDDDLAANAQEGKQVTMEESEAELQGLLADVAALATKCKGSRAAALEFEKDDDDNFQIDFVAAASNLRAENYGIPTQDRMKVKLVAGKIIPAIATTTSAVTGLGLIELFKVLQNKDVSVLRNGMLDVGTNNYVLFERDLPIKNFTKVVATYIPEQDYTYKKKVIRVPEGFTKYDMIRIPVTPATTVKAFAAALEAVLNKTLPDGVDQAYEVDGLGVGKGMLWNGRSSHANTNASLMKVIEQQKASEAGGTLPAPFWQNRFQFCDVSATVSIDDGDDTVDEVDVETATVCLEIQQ
The experiment in a line: Leishmania donovani Ubiquitin Activating Enzyme (LdE1). Type of test: functional. The note with it: 30 µM.

Test [3] concerns the target AMP-activated protein kinase, AMPK (Homo sapiens) (UniProt P54646+O43741+P54619+Q9UGJ0+Q9Y478+Q13131+Q9UGI9). The experiment in a line: AMP-dependent Kinase enzyme assay. An in vitro enzyme assay that detects ADP turnover that is directly proportional to AMPK activity. This uses naive AMPK that is activated during the assay with MK-8722. It is filed as functional. The conditions noted are these: 30 µM.

Test [4] concerns the target Sialic acid-binding Ig-like lectin 9 (Homo sapiens) (UniProt Q9Y336). The experiment in a line: Hs-Siglec9 ALPHAscreen SOP 20170721. The note with it: 10 µM.
Another test deals with Trypanosoma cruzi. The experiment in a line: Trypanosoma cruzi phosphomannomutase and mannose-1-phosphate guanylyltransferase assay. Type of test: functional. The note with it: 10 µM.
For test [5], the target named is T2, Arginase-2, mitochondrial (Homo sapiens) (UniProt P78540).
T2 sequence (whole entry): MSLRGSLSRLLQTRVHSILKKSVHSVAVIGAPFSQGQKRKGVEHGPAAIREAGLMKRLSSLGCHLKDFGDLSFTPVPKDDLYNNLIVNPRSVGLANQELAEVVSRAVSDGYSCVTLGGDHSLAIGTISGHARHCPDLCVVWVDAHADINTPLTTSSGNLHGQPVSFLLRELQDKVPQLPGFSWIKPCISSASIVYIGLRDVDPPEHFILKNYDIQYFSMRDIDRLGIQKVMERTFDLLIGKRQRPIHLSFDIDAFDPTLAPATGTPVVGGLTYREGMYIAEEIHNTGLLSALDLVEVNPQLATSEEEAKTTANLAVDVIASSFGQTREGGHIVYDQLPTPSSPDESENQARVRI
The experiment in a line: in vitro enzyme assay to detect the production of urea directly proportional to the activity of Arginase II. Further: in the data most compounds retested in dose-response had high values. It is filed as functional. The note with it: 33.3 µM.

For test [6], the target named is T3, Proteasome subunit beta (Trypanosoma cruzi) (UniProt O96673).
T3 sequence (whole entry): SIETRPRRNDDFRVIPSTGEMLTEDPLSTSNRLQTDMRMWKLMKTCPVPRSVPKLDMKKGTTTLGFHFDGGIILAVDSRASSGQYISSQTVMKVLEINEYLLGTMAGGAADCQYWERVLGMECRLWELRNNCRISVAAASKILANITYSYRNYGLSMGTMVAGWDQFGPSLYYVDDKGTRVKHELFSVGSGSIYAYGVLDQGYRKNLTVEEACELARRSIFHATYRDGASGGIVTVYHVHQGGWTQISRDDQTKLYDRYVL
The experiment in a line: Trypanosoma cruzi proteasome chymotrypsin-like activity (TcProtChymo) assay. Further: in the data most compounds retested in dose-response had high values. It is filed as functional. The note with it: 9.37 µM.

The next test is filed under the species Homo sapiens. The experiment in a line: To identify inhibition of the IFN signalling (Jak-Stat) pathway via expression of an eGFP reporter gene under the control of an IFN-stimulated response element (ISRE) containing MxA promoter. It is filed as functional. The note with it: 30 µM.
Test [7] deals with T4, Tyrosyl-tRNA synthetase, putative (Trypanosoma cruzi (strain CL Brener)) (UniProt Q4DSP6).
T4 sequence (whole entry): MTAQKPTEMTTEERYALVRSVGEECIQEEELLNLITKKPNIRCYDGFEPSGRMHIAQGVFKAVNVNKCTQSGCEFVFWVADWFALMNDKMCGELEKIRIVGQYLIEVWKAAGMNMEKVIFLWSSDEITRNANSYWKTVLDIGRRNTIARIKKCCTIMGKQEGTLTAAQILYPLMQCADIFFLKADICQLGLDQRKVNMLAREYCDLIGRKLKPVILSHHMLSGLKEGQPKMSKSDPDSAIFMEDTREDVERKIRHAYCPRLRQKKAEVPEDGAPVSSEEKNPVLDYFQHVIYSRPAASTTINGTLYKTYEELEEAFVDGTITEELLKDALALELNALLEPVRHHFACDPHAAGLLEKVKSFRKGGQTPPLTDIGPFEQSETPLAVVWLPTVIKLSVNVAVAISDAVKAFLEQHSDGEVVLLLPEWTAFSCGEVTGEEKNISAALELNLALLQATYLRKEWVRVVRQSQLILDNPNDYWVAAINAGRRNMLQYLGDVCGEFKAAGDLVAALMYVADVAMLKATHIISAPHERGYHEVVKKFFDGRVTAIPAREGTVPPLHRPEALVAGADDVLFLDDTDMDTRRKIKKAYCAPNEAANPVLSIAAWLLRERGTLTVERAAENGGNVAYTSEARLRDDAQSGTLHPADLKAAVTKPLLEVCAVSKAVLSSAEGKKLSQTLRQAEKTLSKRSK
The experiment in a line: Trypanosoma cruzi tyrosyl tRNA synthetase (TcYRS) _High Tyrosine SOP. Further: in the data most compounds retested in dose-response had high values. The note with it: 30 µM. It is filed as functional.

In test [8] the target is T4, Tyrosyl-tRNA synthetase, putative (Trypanosoma cruzi (strain CL Brener)). The experiment in a line: Trypanosoma cruzi tyrosyl tRNA synthetase (TcYRS) SOP. It is filed as functional. The note with it: 30 µM.
The target in test [9] is Chromo domain-containing protein 1 (Saccharomyces cerevisiae (strain ATCC 204508 / S288c) (Baker's yeast)) (UniProt P32657). The experiment in a line: ScCHD-1 Enzyme Inhibition Assay. Further: in the data most compounds retested in dose-response had high values. Type of test: functional. The conditions noted are these: 30 µM.
Sequence of Chromo domain-containing protein 1 (Saccharomyces cerevisiae (strain ATCC 204508 / S288c) (Baker's yeast)) (P32657 whole entry, the tested form may be a part): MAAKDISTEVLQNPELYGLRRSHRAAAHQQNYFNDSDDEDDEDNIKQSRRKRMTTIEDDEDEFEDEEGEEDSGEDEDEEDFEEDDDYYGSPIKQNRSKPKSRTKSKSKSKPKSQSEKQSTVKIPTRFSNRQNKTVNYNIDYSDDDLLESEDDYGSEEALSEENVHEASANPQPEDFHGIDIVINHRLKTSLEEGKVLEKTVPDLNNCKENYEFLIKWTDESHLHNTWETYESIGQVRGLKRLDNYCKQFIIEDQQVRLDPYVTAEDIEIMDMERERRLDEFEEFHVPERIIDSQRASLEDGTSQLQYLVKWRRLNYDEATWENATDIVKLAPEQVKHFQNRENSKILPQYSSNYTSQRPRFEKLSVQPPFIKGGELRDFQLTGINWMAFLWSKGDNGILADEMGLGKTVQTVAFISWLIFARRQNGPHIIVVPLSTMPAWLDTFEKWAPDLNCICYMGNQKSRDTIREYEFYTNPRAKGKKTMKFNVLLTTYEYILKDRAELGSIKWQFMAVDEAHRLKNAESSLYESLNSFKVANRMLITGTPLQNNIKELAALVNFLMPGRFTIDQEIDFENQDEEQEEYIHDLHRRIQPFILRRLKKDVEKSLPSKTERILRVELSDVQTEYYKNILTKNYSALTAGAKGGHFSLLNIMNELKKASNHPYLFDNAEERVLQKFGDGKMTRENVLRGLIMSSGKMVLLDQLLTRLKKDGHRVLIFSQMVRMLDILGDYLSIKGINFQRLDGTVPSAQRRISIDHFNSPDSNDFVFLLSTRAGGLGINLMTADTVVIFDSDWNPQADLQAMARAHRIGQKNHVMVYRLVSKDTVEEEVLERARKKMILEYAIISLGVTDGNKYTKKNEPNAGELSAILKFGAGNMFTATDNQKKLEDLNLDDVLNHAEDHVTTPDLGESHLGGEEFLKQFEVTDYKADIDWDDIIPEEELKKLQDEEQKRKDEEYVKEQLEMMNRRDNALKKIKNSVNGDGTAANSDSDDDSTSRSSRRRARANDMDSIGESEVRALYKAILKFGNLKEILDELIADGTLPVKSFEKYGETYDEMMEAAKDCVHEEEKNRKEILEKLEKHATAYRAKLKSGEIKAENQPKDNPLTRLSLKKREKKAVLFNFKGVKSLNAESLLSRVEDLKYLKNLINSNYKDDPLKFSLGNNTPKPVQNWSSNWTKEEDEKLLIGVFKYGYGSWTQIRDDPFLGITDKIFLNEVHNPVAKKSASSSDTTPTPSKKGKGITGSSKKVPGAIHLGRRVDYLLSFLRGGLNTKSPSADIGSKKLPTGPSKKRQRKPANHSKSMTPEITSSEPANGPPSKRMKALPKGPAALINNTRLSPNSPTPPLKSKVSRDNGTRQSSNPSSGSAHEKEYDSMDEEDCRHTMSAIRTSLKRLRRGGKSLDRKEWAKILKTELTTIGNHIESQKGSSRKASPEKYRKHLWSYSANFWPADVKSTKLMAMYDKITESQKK

For part of these data: Potency and affinity values are given separately.

Sequence of Sialic acid-binding Ig-like lectin 9 (Homo sapiens) (Q9Y336 whole entry): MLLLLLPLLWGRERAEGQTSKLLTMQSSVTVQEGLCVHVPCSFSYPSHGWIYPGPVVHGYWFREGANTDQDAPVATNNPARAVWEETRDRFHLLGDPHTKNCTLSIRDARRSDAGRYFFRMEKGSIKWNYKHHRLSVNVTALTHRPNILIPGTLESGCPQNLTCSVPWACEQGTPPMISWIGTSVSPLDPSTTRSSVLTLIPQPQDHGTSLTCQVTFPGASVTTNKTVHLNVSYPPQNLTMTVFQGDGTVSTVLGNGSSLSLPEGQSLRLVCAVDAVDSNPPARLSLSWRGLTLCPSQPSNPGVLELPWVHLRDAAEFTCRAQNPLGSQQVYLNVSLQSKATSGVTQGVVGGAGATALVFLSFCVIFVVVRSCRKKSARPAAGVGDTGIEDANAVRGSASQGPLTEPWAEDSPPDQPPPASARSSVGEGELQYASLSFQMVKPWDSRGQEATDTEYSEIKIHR

`O=S1(=O)CCCN1Cc1coc(-c2cccs2)n1`: the Percent Effect in [1] is -1.93%; in test [2], 15.3%; in [3] it was -14.2%; in test [4] it was 1.81%; in the test with Trypanosoma cruzi, 2.82%; in test [5], 13.2%. Moreover, the Percent Effect is 23.3% in test [6]; -8.56% in the test listed under Homo sapiens; 5.26% in test [7]; 12.8% in [8]; -3.41% in test [9].

As for `c1ccc(CN2CC[C@@H]3O[C@@H](COCC4CCOCC4)CC[C@@H]32)nc1`, the Percent Effect in [1] is -4.64%; in test [2], 10.7%; in [3] it was 1.98%; in test [4] it was -3.4%; in the test on Trypanosoma cruzi, -0.394%; in [5] it was 2.1%. Further, the Percent Effect in test [6] was 12.4%; in the test filed under Homo sapiens, -2.6%; in test [7], 2.13%; in test [8] it was 8.97%; in test [9], -2.41%.

Consider `Cc1cc(C)c2nc(CN3CCOC(CCO)C3)cc(O)c2c1` (stereo unspecified), for which the Percent Effect was -2.9% in test [1]; 2.7% in [2]; -1.47% in test [3]; 5.2% in test [4]; 0.965% in the test with Trypanosoma cruzi; -2.38% in [5]. Also, the Percent Effect is 10.3% in test [6]; -6.99% in the test listed under Homo sapiens; 4.76% in [7]; 14.6% in test [8]; -1.34% in [9].

Consider `CCn1nc(C)cc1C(=O)Nc1cc(F)ccc1OCC1CCCO1` (stereo unspecified), for which the Percent Effect was -3.27% in test [1]; 2.6% in test [2]; 19.7% in test [3]; 7.39% in [4]; 0.686% in the test with Trypanosoma cruzi; -0.21% in [5]. For the same molecule, the Percent Effect in test [6] was 9.78%; in the test listed under Homo sapiens it was 34%; in test [7], 4.76%; in test [8], 9.41%; in [9] it was -11.3%.

As for `O=C1COc2cc(C(=O)NS(=O)(=O)c3ccccc3F)ccc2N1`, the Percent Effect in test [1] was -1.86%; in [2], 2.63%; in test [3], 3.61%; in test [4] it was -9.82%; in the test with Trypanosoma cruzi, -3.46%; in [5], -3.6%. Besides, the Percent Effect in test [6] was 5.16%; in the test listed under Homo sapiens it was -3.9%; in test [7], -4.43%; in test [8], -11.1%; in [9], 2.83%.

As to `O=C(CN1CCCCC1Cn1cncn1)NC1CCN(C2CC2)CC1` (stereo unspecified), the Percent Effect in test [1] was -0.975%; in test [2] it was -2.7%; in [3], -4.13%; in test [4], 22.5%; in the test on Trypanosoma cruzi, 3.28%; in test [5], -1.43%. The Percent Effect in [6] was 5.86%; in the test listed under Homo sapiens, 2.27%; in test [7], 2.65%; in [8], 7.32%; in test [9], -11.3%.
